This is part of a sample that, as a whole, favours compounds with a hit. Of some 79,000 tested, about 15% had one in any assay. Activity calls are given as the source filed them. Rule as the data show it: active = growth inhibition above about 70%; inactive = the rest. Where a SMILES comes first, the peptide text is derived from it.
What was measured:
[1] = NCI Yeast Anticancer Drug Screen. Data for the rad50 strain (AID 155);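 also: 0% = growth of vehicle-only cultures of the same strain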; details: S. cerevisiae rad50 strain growth inhibition; at 50.0 µM; active compounds read high
Outline: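 Growth of the mutant yeast was measured after compound exposure and referenced to vehicle-treated cultures.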

[2] = NCI Yeast Anticancer Drug Screen. Data for the mec2-1 strain (AID 157); details: S. cerevisiae mec2-1 strain, at 50.0 µM, active compounds read high
Outline: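 Using mec2-1 yeast: add compound, measure growth, express inhibition versus vehicle-treated cultures.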

[3] = NCI Yeast Anticancer Drug Screen. Data for the sgs1 mgt1 strain (AID 161);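 also: 0% = growth of cultures given vehicle only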; details: S. cerevisiae sgs1 mgt1 strain, at 50.0 µM, active compounds read high
Outline: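 Growth of a repair-deficient yeast mutant was monitored after compound treatment and expressed as inhibition relative to vehicle-treated cultures.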

[4] = NCI Yeast Anticancer Drug Screen. Data for the cln2 rad14 strain (AID 165);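 also: 0% = growth equal to vehicle treated cultures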; details: S. cerevisiae cln2 rad14 strain, at 50.0 µM, active compounds read high
Outline: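 Yeast strain cln2 rad14, bearing defects in cell cycle control and DNA repair, serves as the test system; values reflect growth inhibition compared with vehicle.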

[5] = NCI Yeast Anticancer Drug Screen. Data for the bub3 strain (AID 167); details: S. cerevisiae bub3 mutant strain, at 50.0 µM, active compounds read high
Outline: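 Whole-cell yeast assay. The mutant strain was incubated with compounds, and growth inhibition was determined by comparison with vehicle-treated cells.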

[6] = NCI Yeast Anticancer Drug Screen. Data for the mlh1 rad18 strain (AID 175); details: S. cerevisiae mlh1 rad18 strain growth inhibition; at 50.0 µM; active compounds read high
Outline: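 Steps: expose repair-defective yeast to compound; measure growth; express inhibition against vehicle-treated controls.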

Measured: growth inhibition

COc1ccc2nc(C)c3c(c2c1)C(=O)N(CCCN1CCN(CCCN2C(=O)c4c(C)nc5ccc(OC)cc5c4C2=O)CC1)C3=O
inactive: [1] 0.6% | [2] 9.4% | [3] -7.5% | [4] -25.4% | [5] 2.15% | [6] 36.5%

CC1(C)C(C#N)C1C1=C(N2CCOCC2)[C@]2(C)C(OC(=O)c3ccccc3)CC[C@@H]2C1 (stereo not given in full)
inactive: [1] -8.6% | [2] -17.2% | [3] -8.7% | [4] 7.7% | [5] 12.4% | [6] 4.15%

COc1ccccc1NC(C)=O
inactive: [1] 8.15% | [2] 5.8% | [3] 0.15% | [4] 6% | [5] 11.4% | [6] -30.4%

O=C1OC(c2ccc([N+](=O)[O-])cc2)=N/C1=C\c1ccccc1
inactive: [1] 1.85% | [2] 4.5% | [3] 11.1% | [4] 5.45% | [5] 6.25% | [6] -11.5%

Cc1ncc2c(n1)NC(c1ccc([N+](=O)[O-])cc1)NC2 (stereo not given)
inactive: [1] 0.45% | [2] -2.9% | [3] -16.6% | [4] -3.7% | [5] 14.7% | [6] -1.7%

CCOC1(c2ccccc2)c2ccccc2Sc2ccccc21
inactive: [1] -12.5% | [2] 12.7% | [3] 5.5% | [4] -6.1% | [5] 14.4% | [6] 16.3%

CCCCCCCC/C=C\CCCCCCCC(N)=O
inactive: [1] -20.9% | [2] -34.6% | [3] -11.5% | [4] -53% | [5] -21.1% | [6] -50%

COC(=O)N/N=C/c1ccccc1Cl
inactive: [1] 4.55% | [2] -31% | [3] -18.6% | [4] -64.8% | [5] -12.5% | [6] -12.2%

Cc1oc([N+](=O)[O-])cc1C(=O)O
inactive: [1] 10.5% | [2] 7.5% | [3] -1.65% | [4] -69.7% | [5] -20.1% | [6] -8.25%

Nc1cccc2c1C(=O)OC2=O
inactive: [1] -6.6% | [2] -6.2% | [3] -10.2% | [4] -5.7% | [5] -3.45% | [6] 3.85%

S=C(SCc1c(Cl)cccc1Cl)N1CCSCC1
inactive: [1] -13.9% | [2] -14.2% | [3] 23.1% | [4] -6.85% | [5] 53% | [6] 0.6%

N#CCCc1nc(N)nc(N)n1
inactive: [1] -19.7% | [2] -3.7% | [3] -26.9% | [4] -60.3% | [5] -17.7% | [6] 5.85%

CSc1ccc(NC(=S)SCc2ccc3c(c2)OCO3)cc1Cl
active: [1] 95.7% | [2] 98.6% | [3] 98% | [4] 84.3% | [5] 97.5% | [6] 97.2%

O=S1(=O)CC(N2CCCCC2)C2=C(O1)c1ccccc1N(c1ccccc1)C2 (stereo not given)
inactive: [1] 1.8% | [2] -16.9% | [3] -11.1% | [4] 16.9% | [5] -0.4% | [6] -26.1%

C[Si](C)(C)Oc1cc(N=NNC2=CC(=O)c3ccccc3C2=O)c(O)c2ccccc12
inactive: [1] -0.1% | [2] 2.2% | [3] -11.8% | [4] -24% | [5] 7.6% | [6] 5.15%

NC(Cc1ccccc1)C(=O)Nc1ccccc1 (stereo not given)
inactive: [1] 18.3% | [2] -16% | [3] -7.3% | [4] 13.3% | [5] -22.1% | [6] 10.5%

Cc1ccc(NC(=O)Oc2ccc(Br)cc2Br)c([N+](=O)[O-])c1
inactive: [1] 9.3% | [2] -1.5% | [3] 13.7% | [4] 11.2% | [5] 4.55% | [6] -6.9%

CC(=O)N1C(Nc2ccccc2)CCN1c1ccccc1 (stereo not given)
inactive: [1] -24.2% | [2] -31.5% | [3] -14.1% | [4] 10.9% | [5] 2.05% | [6] -8.35%

CCCNCC(O)COc1ccc2c3c(c(=O)oc2c1)CCC3 (stereo not given)
inactive: [1] 1.15% | [2] 10.8% | [3] -23.9% | [4] -8.25% | [5] -29.8% | [6] -15.8%

Nc1n[nH]c(=S)n1Cc1ccccc1
inactive: [1] -21.8% | [2] -10% | [3] -27.1% | [4] -18.2% | [5] -14.6% | [6] -10.7%

CC(=O)OCC1OC(n2cc(CBr)nn2)C(OC(C)=O)C(OC(C)=O)C1OC(C)=O (stereo not given)
inactive: [1] 0.3% | [2] 4.9% | [3] -24.1% | [4] -13.6% | [5] 1.7% | [6] -19.9%

CCOC(=O)COC(=O)C1C(C(N)=O)N(CC(=O)OCC)CCN1CC(=O)OCC (stereo not given)
inactive: [1] 1.85% | [2] 1.9% | [3] -7.9% | [4] -0.85% | [5] -2.45% | [6] 2.25%

COC(=O)/C(C#N)=C(/NCc1ccccc1)Nc1ccccc1
inactive: [1] 20.8% | [2] -13.1% | [3] -8.2% | [4] 11.4% | [5] 43.6% | [6] 21.4%

C/C=C/C[P+](Cc1ccccc1)(c1ccccc1)c1ccccc1
inactive: [1] 59.6% | [2] 14.9% | [3] 26.2% | [4] -32.1% | [5] 24.6% | [6] 14.3%

CN(C)C(=S)N(C(=S)N(C)C)c1ccc(Cl)cc1
inactive: [1] -7.9% | [2] -11.8% | [3] -7.15% | [4] -4.1% | [5] 3.1% | [6] -17.8%

CC(C)=CCC[C@@H](C)C1[C@@H](OC2OC(CO)C(O)C(O)C2O)CC2(C)[C@@H]3CC(=O)C4C(C)(C)[C@@H](OC5OC(CO)C(O)C(O)C5O)CC[C@@]45C[C@@]35CC[C@]12C (stereo not given in full)
inactive: [1] -17.4% | [2] -40% | [3] -27.1% | [4] -3.15% | [5] -20.8% | [6] -25.4%

CCC1CC/C(=N\Nc2ccc([N+](=O)[O-])cc2[N+](=O)[O-])c2ccc3c(C)ccc(C)c3c21 (stereo not given)
inactive: [1] -1% | [2] 7.25% | [3] -8.7% | [4] -14.2% | [5] -2.5% | [6] 6.8%

CCCCCP(=O)(CCCCC)C1CCCC1
inactive: [1] -0.6% | [2] 11.2% | [3] -2.3% | [4] 1.75% | [5] 49.1% | [6] -0.65%

COc1cccc(Br)c1OC
inactive: [1] -5.4% | [2] 1.2% | [3] 20.8% | [4] 38.6% | [5] 31.9% | [6] -3.1%

CSCCC(N)C(=O)NC(CCSC)C(=O)O (stereo not drawn) (H-Met-Met-OH; configuration not given here)
inactive: [1] -12% | [2] -21.4% | [3] 2.4% | [4] -25.1% | [5] -8.95% | [6] -5.7%

CCCCCCCC/C=C/CCCCCC1CCCC(C)N1 (stereo not given)
inactive: [1] 26.9% | [2] -20.6% | [3] 2.3% | [4] 3.65% | [5] -11.2% | [6] -2.55%

COC1=C(N)C(=O)c2nc(-c3nc(C(=O)O)c(C)c(Br)c3N)ccc2C1=O
active: [1] 89.3% | [2] 92.2% | [3] 84.9% | [4] 89.2% | [5] 80.5% | [6] 92.7%

COC(=O)c1cc(C(=O)OC)c(C/C(=N/NC(=O)C[N+](C)(C)C)C(=O)Nc2cccc(C(F)(F)F)c2)nc1C/C(=N/NC(=O)C[N+](C)(C)C)C(=O)Nc1cccc(C(F)(F)F)c1
inactive: [1] -14.5% | [2] -1.45% | [3] -11.6% | [4] 17.1% | [5] 11.4% | [6] -2.3%

C=C1CCC2(C)CCC3(C)C(CCC4C5(C)CCC(OC(C)=O)C(C)(C)C5CCC43C)C2C1C (stereo not given)
inactive: [1] -4.05% | [2] -5.9% | [3] 4.6% | [4] 1.45% | [5] -5.15% | [6] 26.6%

Cc1cnc(SC(C)(C)C)c(C)c1
inactive: [1] -0.2% | [2] -20.2% | [3] -8.55% | [4] -68.6% | [5] 12.9% | [6] -10.5%

CN(C)C(=O)Nc1cccc2nsnc12
inactive: [1] 12.4% | [2] -2.75% | [3] 11% | [4] -50.5% | [5] -5.95% | [6] 29.6%

N#CC1C(=O)NC(=O)C(C#N)C1C1C(=O)NC2CCCCC21 (stereo not given)
inactive: [1] 41.2% | [2] 5% | [3] 17.2% | [4] 23.2% | [5] 11.1% | [6] 32.8%

CCCCCCCCCCCCCCCCCCN(C)C
inactive: [1] 54% | [2] 23.1% | [3] 13.8% | [4] -64.9% | [5] 46.7% | [6] 25.9%

C[C@H](CCc1nc(C#N)c(N)o1)[C@H]1CC[C@H]2[C@@H]3[C@@H](O)CC4C[C@@H](O)CC[C@]4(C)[C@H]3C[C@@H](O)[C@]12C (stereo not given in full)
inactive: [1] 26.4% | [2] 9.8% | [3] 10.7% | [4] 9.55% | [5] -9.1% | [6] -2.85%

Cc1ccc(S(=O)(=O)OC2CCCCCCCCCCC2=O)cc1 (stereo not given)
inactive: [1] -3.55% | [2] 6.1% | [3] -7.1% | [4] -11.9% | [5] -0.2% | [6] 6.3%

From PubChem BioAssay (NCI)
